In all, about 31,000 sequences went through this assay and about 1,400 (4.5%) were called active. The sample as a whole holds a higher share of actives than the screen did. Unmarked numbers belong to inactive results.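 The calls were made as follows: active = median seed-adjusted z-score above 1 or below -1; inactive = the rest.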

The nature of the experiment: Novel Modifiers of Survival Motor Neuron (SMN) Protein: Gene Identification via Genome-wide siRNA Screen. As to conditions: HEK293T SMN2-luciferase reporter, siRNA knockdown, 72 h; actives lie on both sides. The text has this:
Spinal muscular atrophy (SMA) is the most common neuromuscular autosomal recessive disorder and one of the leading genetic causes of infant death. SMA results from mutations inducing loss of function or deletion in the survival of motor neuron-1 gene (SMN1), leading to deficiency of the survival motor neuron (SMN) protein. Although a second nearly identical gene, SMN2, is retained in humans, its expression primarily produces an aberrantly spliced isoform that is largely unstable and quickly degraded. We performed a genome-wide RNAi screen using a cell-based reporter assay to identify genes and pathways that modulate SMN protein stability. The screen identified over 200 genes that led to the greatest increase or decrease in luciferase expression.
Using HEK293T cells stably expressing a luciferase reporter that combines the promoter and splicing based cassettes in tandem with the major portion of the native SMN2 cDNA with luciferase, we performed a genome-wide RNAi screen to identify modulators of SMN protein levels. Luciferase is expressed when full-length SMN protein is generated with luminescence signal proportional to SMN protein levels. Our luciferase-based reporter assay was used to screen Ambion Silencer Select Human Druggable Genome siRNA library (10418 genes, 3 unique siRNAs per gene) using lipid-based reverse transfection.
Briefly, 1 pmol of each siRNA was spotted to a well of a 384-well plate (Corning, Corning, NY) and 20 microL of serum-free DMEM containing […] of Lipofectamine RNAiMax (Life Technologies, Carlsbad, CA) was then added to each well. Transfected cells were maintained at 37 degrees C in 5% CO2 for 72 hours, 20 microL of ONE-Glo Reagent (Promega) was added to wells for luciferase quantification. Raw luminescence reads were normalized to Ambion(R) Silencer(R) Negative Control #2 siRNA, then log10 transformed. A robust statistical measure of median absolute deviation (MAD) to standardize siRNA activities from each screen. Common Seed Analysis was used to help prioritize clean hits as opposed to those appearing to arise from seed based off-target effects. Candidate modulators were defined as the genes having a MAD score greater than 1.0 or less than -1.0.
As to CCACGUGAUAAAUCAAGAATT against PRPF4B, the median seed-adjusted z-score was -2.29 (active). For the sequence AGGUCAGGGUUACAGCUUUTT against MPP2, the median seed-adjusted z-score is 0.0496. The result for ACCGCACGAUGUUCAACUUTT against DNAJC30 reads 0.329; that for UCCCAAACCUUCACCAUCATT against THAP8, -0.872; that for GGAUAUUACAGCUAUUUGATT against USP10, 0.182. The result for GACCUAUGCAGUUCGAAAATT against SFRS1 reads -1.66 (active); that for GAAACUUUCAUUACGUAUATT against SNX7, 0.146. Turning to CAGGCAAACCGCUACAUCATT against EN1, the median seed-adjusted z-score was 0.761.

Consider ACCGCUUCAUGUCUGCGUATT against SF3A2, for which the median seed-adjusted z-score was -1.7 (active).

With AGAUGGAAGCGAAAACUGATT against NFATC1, the median seed-adjusted z-score is 0.00712. With GGAACAGCUUAAGAUUGAATT against GNG3, the median seed-adjusted z-score is -0.186. Then CAAGUGGGCUGAGUACCAUTT against PHPT1, with 1.27 (active). Then GAACGUACUCUUGCUUAUATT against ATP6V1D, with 0.594. As to GAACGUAAGAAAUACAAUUTT against HSPA4L, the median seed-adjusted z-score was 0.288. Regarding GGAUUAAGCCCUUCGAAGATT against SOCS5, the median seed-adjusted z-score is 0.312.

As to GGAGGAAGGUCUCAACGUATT against TCFL5, the median seed-adjusted z-score was 1.52 (active). The result for GGGUAUGAGAUAUGCGGUATT against TYW1 reads 0.201; that for CCUUACCUGGAGUACCCAATT against PMPCA, -0.985; that for GCCUCUAAGUCUCGAGGAATT against TRPM3, -0.633.

For the sequence CUUCAUAUUUGACACCUAUTT against SLC25A26, the median seed-adjusted z-score is 0.0213. Then CCAUGGAUUUUAUGAGGAATT against ECHDC1, with 0.554; and ACGGCUCUGUGGACACAGATT against GPR78, with 0.607.

On to GCCCAUCGUGCUUAAAGAATT against RASA3, for which the median seed-adjusted z-score was 0.0056.

As for CUACAUUGCUGGGACUAAUTT against RRM1, the median seed-adjusted z-score was -5.51 (active). The result for CGAACUCCGCUUUUUCUUATT against FZD7 reads -0.159; that for CGGUUAGAUUUGGACAGUATT against ARHGAP9, 0. Consider CGUGGAUUCUUACGGAAGATT against CIT, for which the median seed-adjusted z-score is -0.0585. Turning to GAGCAAAUCAAAGAACUAATT against TSC22D1, the median seed-adjusted z-score is 0. The result for CCACCGAUGAGAUUACCUUTT against STS reads -0.392. The result for GAAUUCACCAUUCAAGUAATT against SCYL3 reads 0.665. Take CCCUCUACCUCGUCCGAAUTT against SIRPA: the median seed-adjusted z-score was -0.153. Then UAACCGAUUUGAUAUGAAUTT against ANKRA2, with 1.26 (active); and GAAGAGUGCUUGAAAUUUUTT against GFRA1, with 0.125.

In the case of GGCUUUUUAGAUUUCGAAATT against TIGD7, the median seed-adjusted z-score is -0.116. Regarding CCGCCCAAGUAGUAAAGAATT against ADCY3, the median seed-adjusted z-score was -0.294. As for GGAGCAACAUUAUAGUCAATT against TGS1, the median seed-adjusted z-score was -0.564. The result for CGCGUUCUUCGAUAUGGUATT against PCDHGB6 reads 0.34; that for UGUUCAGCCUUGACUCAAATT against RHOU, -1.44 (active). The result for GGACAGCUAUGACUCGGAUTT against DOC2A reads 0.299; that for GGUGCUACAUCCUAGAGAATT against SULF2, -0.109. GGACAAUAGACUUUAGAGATT against NCALD: the median seed-adjusted z-score is 0. The result for GCGAUGCCUAUAAAACCUATT against TRYX3 reads 2.3 (active). As to CAACAAGUGUAACGACGAUTT against SMPD3, the median seed-adjusted z-score was -0.0115. For GGCUUCUUCUAUUCAAUUUTT against BCL6B, the median seed-adjusted z-score is 0. Then AGCUGACCGAGUUCCUGCATT against GAL3ST1, with 0.263. The result for CUCUUAUGUUGGAUAUGUATT against USP14 reads 0; that for GCCUCACCGUCUAUGUACATT against CD200, -0.0135; that for GGCUGUACUUCGUCAUGGATT against PRKCA, -0.249. The result for GUUACGCCCUGAUUCUAAATT against MAT2A reads -1.9 (active); that for GCACCAUAGUGACACUGAATT against IFNAR2, -0.219. Turning to GAAAAUGACGGUUAUAAGATT against PMM2, the median seed-adjusted z-score is 0.448. The result for ACAAGACUCUGGACAUUAATT against DHRS4 reads 0.263; that for AACGCACUCUUCUACGUCATT against NTSR1, -1.1 (active).

Turning to ACUACUUCCUGAACCGGGATT against CD2BP2, the median seed-adjusted z-score was -0.455.

Take GGAGUUCGUUCAGAGACCATT against MOCS2: the median seed-adjusted z-score is 0.0327.

As for GGAGUUAUAUUUAGUGAUATT against ABCA10, the median seed-adjusted z-score is -0.104. The result for GAUGAUCAGCUAUGAAAAATT against ZNF780A reads 0.298; that for UCAGUAUCUUGGUCCUGUATT against CALCB, 0.

For the sequence GAGAGAUAUUGAUCGACUUTT against ARG2, the median seed-adjusted z-score was -0.796. In the case of CCAUGGAUGAGACUCCGUATT against PPP1R10, the median seed-adjusted z-score was 1.41 (active).

Turning to GUCUGUCGCUACUACAAUATT against SLCO2B1, the median seed-adjusted z-score was 0.289.

For AAAGCAAGCUGUUACAAAATT against ACAT2, the median seed-adjusted z-score is 1.25 (active). Turning to GAACUAGCACGCAUCAAGATT against PPM1G, the median seed-adjusted z-score was 0.073. With GCAGCUCCGAAUUCAGGAATT against TFE3, the median seed-adjusted z-score was -0.0442. Then CCAUAUCGAAUAAUAAUGATT against SCRT1, with -0.483; and GGUAUGAGGUUGACUCAUUTT against IFNAR1, with 0.0327. As for CCGCAGUGGAAAUACCAUATT against ANGEL1, the median seed-adjusted z-score was -0.332. Then CGAUGGUUGACAAUCCAGATT against NDUFS5, with -1.35 (active); and GCUCCACACUGAUGAAUCATT against ZNF250, with -0.00985; and GCUCUAAACCAGAACGGGATT against ARAP3, with -0.00876. As to CCAUCUAGCUUAUCGAUAUTT against DYRK3, the median seed-adjusted z-score is 0.358. As to CUCCCUCACCAAAACAAAATT against DUSP26, the median seed-adjusted z-score was 0.204. The result for CCAUCAAUGCGGCUCAUGUTT against TUFM reads 1.07 (active); that for UGAAGAACCUGGACGCCAATT against CCL24, 0; that for GACUUACCUUCUGAGCAUATT against ZNF792, 0. The result for AGAGCUCACUCGUCCCAAUTT against CXCL16 reads 0.201; that for GCCUGAAUGCAGCCCAGUUTT against SP2, -0.617; that for GAGCUGAAGUCCUUAGAUATT against EIF2B3, -0.271. Then GUGCCUAAGUCUUUAGUUUTT against IFI35, with 0.105; and GAGUGUGACUGGUAAAGUUTT against SMNDC1, with -1.54 (active); and GCUGCUCCCGGAAAUGCAATT against ISOC2, with -0.599.

Take GGGCAGUUGAUGAACGAAUTT against COG2: the median seed-adjusted z-score was 0.791. For CACUAGAAAUAACAAUGGATT against TMPRSS11D, the median seed-adjusted z-score is -0.0643. Turning to GAGUGAGGACGGAAGAUCATT against APH1A, the median seed-adjusted z-score was 0.741. As to GCACUGUCACUAAGCAGAATT against CHEK2, the median seed-adjusted z-score was 0.585. On to CAGAUACUUUAGGACUCAATT against UGT2B4, for which the median seed-adjusted z-score is 0.0707. In the case of GCACCGUGGUGUCAACCAUTT against KCNK12, the median seed-adjusted z-score was 1.04 (active). The result for AGAUCGACAAGAUGCAAGATT against FOXN1 reads 0.226; that for GCCUUGUCGAAUUCUGUCATT against FOXO3, -0.712; that for GCAUCGUUUCUAUGAACUUTT against KCNB2, 1.22 (active). In the case of GAGCCUCUAUUAAUGGACATT against RASSF6, the median seed-adjusted z-score was -0.592. Turning to CCCAAGACGUUCACCGUGATT against NF2, the median seed-adjusted z-score was -0.543.

With GAAUAAGCCGUGUACUGAUTT against CASD1, the median seed-adjusted z-score is 0.202. Then GGAGCUUUGUCAAGAAGAUTT against FKBPL, with -1.11 (active); and CAGAGACUGUUAUCCAUUUTT against SLC25A36, with 0.134; and GGACAAAGUCUUAACAAAATT against SLC30A10, with 0.523. Then CAAAUGGGACUGUCAAUUATT against REPS2, with 0.454. Regarding GGACAUUCAAUUCAAACCATT against SMAD4, the median seed-adjusted z-score is 0.0746. The result for GAACCUCGUUUCGAAAUUUTT against RIOK2 reads -0.16. The result for CAGACUGAAGGGUUCCGAATT against MLH3 reads 0.228; that for GGGAAGGUGUUACAGGCUATT against FAM62A, -0.34; that for UCUACGACGUGGACGGUAATT against RCVRN, 0.562. Then CCCUCCUCGUGGAACCAUATT against NEURL2, with 1.39 (active); and GAUGAUUACCAGGAACGAATT against CAPRIN1, with 1.36 (active); and UGGUGUACACUGUUACUCATT against LOC158381, with 0. With GUAGCUCCGAGGUCUGAUATT against SMARCA4, the median seed-adjusted z-score is 0.223.

As to UUUUGUUCAUAUAACGUCATT against IFNA1, the median seed-adjusted z-score was -0.625. The result for GGUACUCCAGAGUAUAACATT against CMYA5 reads -0.858.

The record behind these values is PubChem BioAssay AID1347426 (Functional Genomics Laboratory (NCATS/FGL), 2020).
